# In PubChem BioAssay (NCI):
# This is part of a sample that, as a whole, favours compounds with a hit. Of some 83,000 tested, about 20% had one in any assay.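 Growth was measured after 48 h exposure to one concentration of compound in 96-well plates. Values under 10 count as active.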 Unmarked numbers belong to inactive results. Active and inactive are the calls of the source.
# System: HL-60(TB) leukemia
# Experiment: NCI-60 one-dose screen, 48 h (100 = growth as untreated, 0 = no growth, -100 = all killed)
# Conditions: 10 µM unless noted
row,SMILES,growth
1,C=CCOC(=O)C1=C(C)NC2=C(C(=O)CC(C)(C)C2)C1c1ccc(OC)cc1 (stereo not given),80.6%
2,CCCCCN1C(=O)CCC1=O,88.1%
3,Cl[C@@H]1CCO[C@H](c2cc3ccccc3c3ccccc23)C1,92.9%
4,CCn1cc(-c2ccnc3[nH]c(-c4cccc(CN(C)C)c4)cc23)c(-c2ccc(NC(=O)N(C)C)cc2)n1,-40.6% (active)
5,CCOC(=O)C(CCN(C)C)c1ccccc1 (stereo not given),88.8%
6,O=C(Nc1ccccc1)c1ccco1,95.7%
7,COCCOC(=O)NC(=O)Nc1ccc(C(=O)c2ccc(Cl)cc2)cc1,-13.3% (active)
8,O=[N+]([O-])c1ccc(OCCO)cc1,125%
9,COc1cc2oc(-c3cccc(NC(=O)Nc4ccc5c(c4)OCO5)c3)cc(=O)c2c(OC)c1OC,56.8%
10,CC(C)Oc1nc2c(c(=O)n(C)c(=O)n2C)n1C,95.3%
11,Nc1c(C(=O)c2ccc(Cl)s2)sc2nc3c(cc12)CCCC3,106%
12,CC1(C)CC[C@]2(CO)CC[C@]3(C)C(=CC[C@@H]4[C@@]5(C)CCNCC(C)(C)[C@@H]5CC[C@]43C)[C@@H]2C1,23.5%
13,COc1ccc(-c2nc3sccn3c2-c2ccnc(NCCCNS(=O)(=O)c3ccc4ccccc4c3)n2)cc1,66.1%
14,Clc1ccc2c(NC3CCC(NC4CCCCC4)CC3)ccnc2c1 (stereo not given),67.3%
15,COc1ccc(/C=C(/C(=O)N2CCNCC2)c2cc(OC)c(OC)c(OC)c2)cc1O,-37.7% (active)
16,Fc1ccc2nc(-c3nc(-c4ccccc4)n4ccccc34)[nH]c2c1,67.6%
17,C#CCNC(=O)[C@H](Cc1ccccc1)NC(=O)[C@]12CC[C@@H](C(=C)C)[C@@H]1[C@H]1CC[C@@H]3[C@@]4(C)Cc5c([nH]c6ccccc56)C(C)(C)[C@@H]4CC[C@@]3(C)[C@]1(C)CC2,93.1%
18,COc1ccc(/C=C2\SC(=O)N(CN3CCN(c4cc5c(cc4F)c(=O)c(C(=O)O)cn5C4CC4)CC3)C2=O)cc1,109%
19,C=CCOC(=O)C1=C(C)N(CC)C(=O)NC1c1c(Cl)n(C)c2ccccc12 (stereo not given),99.2%
20,COc1ccc(C(=O)CC(c2ccccc2)C(C#N)c2ccccc2)cc1 (stereo not given),87.3%

row,SMILES,growth
1,CN(C)c1ccc(/C=C/c2ccnc3c(O)cccc23)cc1,-26% (active)
2,CCCCC1=C(Br)C(=O)c2ncccc2C1=O,83.3%
3,COc1ccc(Cn2cc3c(c2)-c2oncc2CC3)cc1,24.5%
4,O=c1[nH]c(-c2ccc(Cl)cc2)nc2sc3c(c12)CCCC3,90.7%
5,Nc1nc2ccccc2c2c(=O)c3cc(F)ccc3sc12,99.4%
6,CCOC(CN=Cc1cc(C)c2[nH]c3ccccc3c2c1C)OCC,76.6%
7,O=C1N=C(N2CCOCC2)S/C1=C\c1cn(-c2ccccc2)nc1-c1ccccc1,105%
8,COc1cc2c(cc1O)CC[C@@H]1[C@@H]2CC[C@]2(C)[C@@H](OCCCN(C)C)CC[C@@H]12,-48.5% (active)
9,Oc1c(-c2cc(C(F)(F)F)[nH]n2)cc(Cl)c(OCc2ccc(Cl)cc2)c1-c1ccc(Cl)c(C(F)(F)F)c1,-10.8% (active)
10,C=CCSSc1ncnc2c1ncn2C1OC(CO)C(O)C1O (stereo not given),21.5%
11,O=c1oc2ccccc2cc1-c1csc(N/N=C/c2cc3ccccc3nc2Cl)n1,116%
12,O=C1C(c2c(O)[nH]c3ncccc23)=Nc2ccccc21,173%
13,COc1ccc(C2CC(c3cc(OC)c(OC)c(OC)c3)=NN2C(C)=O)cc1OCC(=O)Nc1nc2ccc(C(F)(F)F)cc2s1 (stereo not given),79.1%
14,CCOc1ccc(-c2nc3ccc(-c4nc5ccc(N6CCN(C)CC6)cc5[nH]4)cc3[nH]2)cc1OCC,24.8%
15,C=C1C(=O)O[C@H]2[C@H]1CC/C(COC(=O)NCCc1c[nH]c3ccc(OC)cc13)=C\CC[C@@]1(C)O[C@@H]21,-42.8% (active)
16,c1ccc2cc(C[n+]3ccn(CCCCCCCCCCCCn4cc[n+](Cc5ccc6ccccc6c5)c4)c3)ccc2c1,-69.5% (active)
17,CCn1cc(C2NC(=O)c3ccccc3N2)c2cccc(C)c21 (stereo not given),-56.2% (active)
18,Cn1cc(-c2nonc2-c2cn(C)c3ccc(F)cc23)c2ccccc21,-24.3% (active)
19,ClC1c2ccccc2CCc2ccccc21,122%
20,COc1cc(/C=C\c2cc(/C=C\c3ccc(O)c(OC)c3)n(C(=O)CNc3ccc(Cl)cc3)n2)ccc1O,-11.6% (active)
